Source: PubChem BioAssay
Active and inactive are the calls of the source. Unless noted, no rule for the calls is given here.

Key:
[1] = tested on: Aerobactin synthetase IucA (Klebsiella pneumoniae); experiment: IucA aerobactin synthetase inhibitors, biochemical, Tocris library, absorbance (AID 1345561); conditions: purified IucA enzyme assay, absorbance (OD) read-out; stronger effect = lower value;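 tested at 8 µM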;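 also: 100% = enzyme without compound and 0% = no enzyme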
[2] = sensitizers of A549 cells to miR-34 induction, primary screen, imaging, A549 dox-inducible miR-34, nuclei and caspase counts (AID 1347080;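 active = compounds whose cell count with miR-34 switched on is under 0.7 times the count with it off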); conditions: A549 miR-34 inducible, Hoechst nuclei count, 48 h
[3] = viability rescue of complex I mutant cybrids, primary screen, cell-based, galactose medium, ATP luminescence (AID 1645843;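 active = z-score of at least 1.8 in each of two replicates, scored against plate mean and spread of sample wells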;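 also: positive z means more ATP and so rescue of galactose-driven cybrid death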); conditions: complex I mutant cybrid cells, 72 h, stronger effect = higher value
[4] = liver-stage malaria parasite growth inhibition, primary screen, cell-based, HepG2, luciferase luminescence, HepG2 viability (AID 624349; in the data active = parasite load remaining mostly below about 12%, no sharp cut-off; inactive = mostly above about 10%;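 also: 100% = mean of DMSO negative control wells on the same plate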); conditions: P. berghei liver stage in HepG2, luciferase luminescence, concentration not given here; parasite load remaining: stronger effect = lower value; viability: measured here: HepG2 viability without parasites
[5] = Cy5 fluorescence interference with SSB-bound oligo, artefact control for HCV NS3 helicase inhibitor project, biochemical, NIH Clinical Collection, E. coli SSB (AID 743268)
[6] = tested on: Hepatitis C virus NS3 helicase; experiment: HCV NS3 helicase inhibitors, primary screen, biochemical, fluorescence polarization, NIH Clinical Collection (AID 743270); conditions: NS3 helicase binding to Cy5-dT15 DNA, stronger effect = higher value, concentration not given here
[7] = target: Single-stranded DNA-binding protein (Escherichia coli (strain K12)) (UniProt P0AGE0); experiment: E. coli SSB displacement from DNA, counter-screen for HCV NS3 helicase inhibitor project, biochemical, fluorescence polarization, NIH Clinical Collection (AID 743271; in the data active = inhibition above about 28%); conditions: stronger effect = higher value, concentration not given here
[8] = fluorescence interference in NS3h assay format, artefact control for HCV NS3 helicase inhibitor project, biochemical, NIH Clinical Collection (AID 743272); conditions: fluorescence interference counterscreen, stronger effect = lower value;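 also: HCV NS3 helicase with a Cy5 labelled single stranded DNA probe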
[9] = stronger effect = lower value, cell number ratio, induced over uninduced
[10] = measured here: relative caspase fold change +Dox/-Dox
[11] = measured here: total cells with miR-34 induction, stronger effect = lower value
[12] = measured here: total cells without miR-34 induction

For `CCN1C[C@]2(COC(=O)c3ccccc3N3C(=O)C[C@H](C)C3=O)CC[C@H](OC)[C@]34C2[C@H](OC)[C@](O)([C@H]13)[C@@]1(O)C[C@H](OC)[C@H]2C[C@@H]4[C@@H]1[C@H]2OC`, the remaining activity [1] was 128% (inactive), the fold change [2, 9] was 0.94 (inactive) and the fold change [2, 10] was 0.834. For the same compound, the cell count [2, 11] was 8220, the cell count [2, 12] was 8740 and the z-score [3] was -0.21 (inactive).
With `O=C(O)CCC(CP(=O)(O)O)C(=O)O` (configuration not stated) the remaining activity [1] was 113% (inactive), the fold change [2, 9] was 0.917 (inactive) and the fold change [2, 10] was 0.521. The cell count [2, 11] was 9040, the cell count [2, 12] was 9860 and the z-score [3] was -0.22 (inactive).
With `CC(=O)N1CC[N+](C)(C)CC1` the remaining activity [1] was 90.4% (inactive), the fold change [2, 9] was 0.94 (inactive) and the fold change [2, 10] was 0.788. The cell count [2, 11] was 9100, the cell count [2, 12] was 9680 and the z-score [3] was 0.25 (inactive).
For `Cc1ccc2c(c1)Cc1c(C(=O)NC3CCCCC3)nn(-c3ccc(Cl)cc3Cl)c1-2`, the remaining activity [1] was 103% (inactive), the fold change [2, 9] was 0.986 (inactive) and the fold change [2, 10] was 1.35. The cell count [2, 11] was 8570, the cell count [2, 12] was 8690 and the z-score [3] was -0.01 (inactive).
With `C[C@@H]1O[C@@H](O[C@@H]2C[C@@H](O)[C@]3(CO)[C@H]4[C@H](O)C[C@]5(C)[C@@H](C6=CC(=O)OC6)CC[C@]5(O)[C@@H]4CC[C@]3(O)C2)[C@H](O)[C@H](O)[C@H]1O` the remaining activity [1] was 107% (inactive), the fold change [2, 9] was 0.807 (inactive) and the fold change [2, 10] was 1.91. The cell count [2, 11] was 346, the cell count [2, 12] was 430 and the z-score [3] was -0.765 (inactive).
For `OC12C3C4CC5C6C4C1C6C(C53)N2CCc1cccc(F)c1` (configuration not stated), the remaining activity [1] was 98.4% (inactive), the fold change [2, 9] was 0.838 (inactive) and the fold change [2, 10] was 1.86. For the same compound, the cell count [2, 11] was 7940, the cell count [2, 12] was 9480 and the z-score [3] was 0.295 (inactive).
For `CCCN[C@@H]1CCc2c(OC)cccc2[C@@H]1C`, the remaining activity [1] was 99.1% (inactive), the fold change [2, 9] was 0.939 (inactive) and the fold change [2, 10] was 1.14. For the same compound, the cell count [2, 11] was 8780, the cell count [2, 12] was 9360 and the z-score [3] was 0.12 (inactive).
In the case of `CN(C(=O)Cc1ccccc1)C(CN1CCCC1)c1ccccc1` (configuration not stated), the remaining activity [1] is reported as 116% (inactive), the fold change [2, 9] is reported as 0.952 (inactive) and the fold change [2, 10] is reported as 0.864. The cell count [2, 11] was 8670, the cell count [2, 12] was 9110 and the z-score [3] was 0.03 (inactive).
In the case of `O=C1Nc2cc(Cl)c(Cl)cc2N2CCNCC12` (configuration not stated), the remaining activity [1] is reported as 125% (inactive), the fold change [2, 9] is reported as 0.949 (inactive) and the fold change [2, 10] is reported as 0.693. The cell count [2, 11] was 8510, the cell count [2, 12] was 8970 and the z-score [3] was -0.265 (inactive).
With `CCCCCCC[n+]1ccc(-c2cc[n+](CCCCCCC)cc2)cc1` the remaining activity [1] was 77% (inactive), the fold change [2, 9] was 1.13 (inactive) and the fold change [2, 10] was 1.23. For the same compound, the cell count [2, 11] was 1940, the cell count [2, 12] was 1710 and the z-score [3] was -1.1 (inactive).
In the case of `CC(=O)[C@H]1CC[C@H]2[C@@H]3CCC4C[C@](C)(O)CC[C@]4(C)[C@H]3CC[C@]12C` (some centres not stated), the remaining activity [1] is reported as 103% (inactive), the fold change ([2]; stronger effect = lower value) is reported as 0.92 (inactive) and the fold change [2, 10] is reported as 1.5. For the same compound, the cell count [2, 11] was 8730, the cell count [2, 12] was 9490 and the z-score [3] was -0.285 (inactive).
With `Ic1cncc(OC[C@@H]2CCN2)c1` the remaining activity [1] was 118% (inactive), the fold change [2, 9] was 0.934 (inactive) and the fold change [2, 10] was 0.549. The cell count [2, 11] was 9660, the cell count [2, 12] was 10300 and the z-score [3] was -0.135 (inactive).
With `CNCCc1cnc[nH]1` the remaining activity [1] was 101% (inactive), the fold change [2, 9] was 0.965 (inactive) and the fold change [2, 10] was 0.943. For the same compound, the cell count [2, 11] was 9430, the cell count [2, 12] was 9770 and the z-score [3] was 0.115 (inactive).
With `CC(C(=O)OC1CC2CCC(C1)N2C)c1ccc(Br)cc1` (configuration not stated) the remaining activity [1] was 87.5% (inactive), the fold change [2, 9] was 0.964 (inactive) and the fold change [2, 10] was 0.964. The cell count [2, 11] was 8760, the cell count [2, 12] was 9090 and the z-score [3] was -0.795 (inactive).
In the case of `C[C@H](N)Cc1cnc[nH]1`, the remaining activity [1] is reported as 92.3% (inactive), the fold change [2, 9] is reported as 0.997 (inactive) and the fold change [2, 10] is reported as 1.13. The cell count [2, 11] was 9180, the cell count [2, 12] was 9200 and the z-score [3] was 0.12 (inactive).
With `Cc1ncc(CN2CC=C(c3ccccc3)CC2)c(N)n1` the remaining activity [1] was 92.9% (inactive), the fold change [2, 9] was 0.973 (inactive) and the fold change [2, 10] was 1.21. For the same compound, the cell count [2, 11] was 8940, the cell count [2, 12] was 9190 and the z-score [3] was -0.505 (inactive).
In the case of `O=C1NC(=O)c2c1c1c3ccccc3n3c1c1c2c2ccccc2n1C1CCC3O1`, the parasite load remaining [4] is reported as 66.3% (inactive), the viability [4] is reported as 60.2% and the remaining activity [1] is reported as 103% (inactive). The fold change [2, 9] was 1.12 (inactive), the fold change [2, 10] was 1.11 and the cell count [2, 11] was 5410. The cell count [2, 12] was 4820 and the z-score [3] was -0.395 (inactive).
With `Oc1ccc2c3c1O[C@H]1c4[nH]c5ccccc5c4C[C@@]4(O)C(C2)N(CC2CC2)CC[C@]314` the parasite load remaining [4] was 46.5% (inactive), the viability [4] was 62.3% and the fluorescence ratio [5] was 0.91 (inactive). The inhibition [6] was -1.19% (inactive), the inhibition [7] was -0.1% (inactive) and the fluorescence ratio [8] was 0.89 (inactive). The remaining activity [1] was 101% (inactive), the fold change ([2]; stronger effect = lower value) was 1.03 (inactive) and the fold change [2, 10] was 0.989. For the same compound, the cell count [2, 11] was 8920, the cell count [2, 12] was 8700 and the z-score [3] was 0.53 (inactive).
With `CCCN(CCC)[C@@H]1CCc2c(OC)cccc2[C@@H]1C` the remaining activity [1] was 103% (inactive), the fold change [2, 9] was 0.92 (inactive) and the fold change [2, 10] was 0.674. For the same compound, the cell count [2, 11] was 8420, the cell count [2, 12] was 9160 and the z-score [3] was 0.925 (inactive).
